# The campaign covered roughly 340,000 compounds. About 1,300 (0.38%) were called active. For the sample, actives were picked, then their nearest neighbours and some compounds at random. Unmarked numbers belong to inactive results.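 The calls were made as follows: active = maximum activity change below -70%; inconclusive = maximum activity change between -70% and -50%; inactive = maximum activity change above -50%.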
# Target: Voltage-gated inwardly rectifying potassium channel KCNH2 (Homo sapiens) (UniProt Q12809)
# Test: qHTS for Inhibitors of KCHN2 3.1: Wildtype qHTS
# Conditions: U2OS, BacMam KCNH2, thallium flux FluxOr; at 1.84 µM; hits give low values
# Procedure, shortened: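 U2OS cells were transduced with wild-type KCNH2 virus (2.03 x 10^8 / mL) for 4 h at room temperature, then cultured overnight at 37 C. Thallium flux was read with FluxOr dye. Rate constants were normalized to DMSO controls.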
# % is scaled to controls: 0 for no effect and ±100 for the full control effect.
# Chain of Voltage-gated inwardly rectifying potassium channel KCNH2 (Homo sapiens) (Q12809 whole entry, looked up): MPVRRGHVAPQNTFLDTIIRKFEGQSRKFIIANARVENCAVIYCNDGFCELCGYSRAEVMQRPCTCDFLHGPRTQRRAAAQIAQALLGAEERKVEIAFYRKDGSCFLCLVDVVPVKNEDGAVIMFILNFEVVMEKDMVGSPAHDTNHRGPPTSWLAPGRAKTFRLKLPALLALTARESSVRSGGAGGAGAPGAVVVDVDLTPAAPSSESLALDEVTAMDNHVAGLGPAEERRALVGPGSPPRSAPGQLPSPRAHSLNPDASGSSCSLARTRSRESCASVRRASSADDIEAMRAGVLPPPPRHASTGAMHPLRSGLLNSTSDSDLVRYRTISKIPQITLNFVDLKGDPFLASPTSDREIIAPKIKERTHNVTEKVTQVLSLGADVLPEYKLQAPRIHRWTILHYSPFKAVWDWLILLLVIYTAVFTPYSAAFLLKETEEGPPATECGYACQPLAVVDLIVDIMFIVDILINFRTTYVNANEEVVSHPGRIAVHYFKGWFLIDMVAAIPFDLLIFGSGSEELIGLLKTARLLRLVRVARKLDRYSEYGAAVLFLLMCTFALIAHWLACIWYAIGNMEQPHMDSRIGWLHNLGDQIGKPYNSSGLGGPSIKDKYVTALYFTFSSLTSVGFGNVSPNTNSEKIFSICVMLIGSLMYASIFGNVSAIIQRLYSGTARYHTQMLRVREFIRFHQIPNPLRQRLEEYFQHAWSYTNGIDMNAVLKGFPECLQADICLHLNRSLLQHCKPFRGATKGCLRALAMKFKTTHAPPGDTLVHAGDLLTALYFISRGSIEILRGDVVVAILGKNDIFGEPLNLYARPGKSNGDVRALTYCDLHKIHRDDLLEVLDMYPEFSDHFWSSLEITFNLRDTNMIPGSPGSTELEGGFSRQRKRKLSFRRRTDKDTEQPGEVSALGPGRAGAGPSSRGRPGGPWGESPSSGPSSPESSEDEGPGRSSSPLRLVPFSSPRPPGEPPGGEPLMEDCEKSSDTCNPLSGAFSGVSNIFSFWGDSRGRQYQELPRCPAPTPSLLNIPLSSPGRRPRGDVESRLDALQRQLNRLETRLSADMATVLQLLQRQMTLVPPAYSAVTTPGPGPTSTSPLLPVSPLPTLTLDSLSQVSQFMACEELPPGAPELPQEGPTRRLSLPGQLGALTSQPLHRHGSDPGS
row,Compound,activity change
1,C[C@@H]1CN([C@H](C)CO)C(=O)c2cc(-c3ccc(F)cc3)cnc2O[C@H]1CN(C)C(=O)c1ccc(F)cc1,16.3%
2,O=C(CCc1ccccc1Cl)Nc1ccc(S(=O)(=O)Nc2nccs2)cc1,-79.2% (active)
3,Cc1nn(-c2ccccc2)c2c1C(=O)NC(=O)C(C)(C)C2,-0.0713%
4,CCOC(=O)C1(CCOc2ccccc2)CCN(Cc2ccc(C#CCCO)cc2)CC1,19.1%
5,COc1ccccc1C(=O)OCC(=O)NCCNC(=O)COC(=O)c1ccccc1OC,-4.76%
6,Cc1cccc2sc(N(CCCN(C)C)C(=O)CCS(=O)(=O)c3ccccc3)nc12,3.42%
7,CC(=O)c1ccc(OCC(=O)N(C)C2CCS(=O)(=O)C2)cc1 (configuration not stated),-11.1%
8,COc1ccccc1C(=O)NC(=S)Nc1ccc(N2CCOCC2)cc1,-8.97%
9,CC1=C(N2CCN(c3ncccn3)CC2)CCC1=O,2.31%
10,Cc1ccc(OCC(=O)Nc2ccccc2C(=O)NC2CC2)cc1,36.5%
11,COc1ccc(CN2CCN(Cc3ccc(OC)c(OC)c3OC)CC2)cc1,38.9%
12,Cc1cccc(C(=O)C(O)(c2ccccc2)C2CCCCC2=O)c1 (configuration not stated),8.63%
13,Cc1nnc(SC(C)C(=O)c2c[nH]c3ccccc23)n1C1CC1 (configuration not stated),-2.83%
14,COCCn1c(SCC(=O)Nc2ccc(F)cc2F)nc2c(c1=O)SCC2,-2.69%
15,CSc1ncnc2c1ncn2CCCNCc1cccs1,6.63%
16,OCC1OC(n2cnc3c(N4CCCC4)ncnc32)C(O)C1O (configuration not stated),-11.6%
17,O=C1OCCC1=COCCCCOC=C1CCOC1=O,0.218%
18,O=C(c1ccc(Cl)cc1)c1ccc(OCC(O)CN2CCCCC2)cc1 (configuration not stated),42.5%
19,Cc1ccc(NC(=O)c2ccn(C(=O)Nc3ccccc3)n2)c(C)c1,5.47%
20,COc1ccc(CN2CCC(c3nc4ccc(Cl)cc4[nH]3)CC2)cc1,-96.7% (active)
21,COc1ccc(NC(=O)CSc2nnnn2-c2cccc(OC)c2)cc1,52.5%
22,C[C@H]1CN([C@@H](C)CO)S(=O)(=O)c2ccc(Br)cc2O[C@H]1CN(C)C(=O)c1cnccn1,2.27%

row,Compound,activity change
1,COC(=O)Cn1nc(-c2ccccc2)c2cc(Cl)ccc21,-4.79%
2,C[C@H](CO)N1C[C@H](C)[C@@H](CN(C)S(=O)(=O)c2ccc(Oc3ccccc3)cc2)OCc2cn(nn2)CCCC1=O,10.5%
3,COc1cccc(CC2(CO)CCCN(Cc3ccc(OC(F)F)cc3)C2)c1 (configuration not stated),-73.9% (active)
4,CCc1cccc(CC)c1N1C(=O)CC(Sc2ccccc2N)C1=O (configuration not stated),-0.824%
5,CC(C)CC(=O)c1c[nH]c(C(=O)NCc2ccccc2)c1,0.798%
6,CSc1sc(C(=O)NNC(=O)c2ccc(Cl)cc2)c2c1C=CCC2,-2.11%
7,O=C(CCCN1CCc2[nH]c3ccc(F)cc3c2C1)c1ccc(F)cc1,-94.7% (active)
8,CC(=O)Nc1ccc(SCC(=O)NC(=O)c2ccc(Cl)cc2)cc1,1.87%
9,Cc1ccc(C=O)c([B-](F)(F)F)c1,-18.6%
10,c1ccc(Cn2nnc3c(NCC4CC4)ncnc32)cc1,-10.7%
11,CCCNC(=O)c1ccc(N2CCC3(CC2)CC(c2ccc(Cl)cc2)=NO3)c([N+](=O)[O-])c1,-85.9% (active)
12,CCCCN1C(=O)C(CC(=O)NCc2cccs2)CC(C(=O)N2CCOCC2)=C1C (configuration not stated),-2.88%
13,O=C(NCc1nnnn1-c1ccc(Cl)cc1)c1ccc2c(c1)OCO2,-76.9% (active)
14,CN(C)C(CNC(=O)c1cc(Br)c(Br)s1)c1ccco1 (configuration not stated),6.08%
15,C[C@H]1CN([C@@H](C)CO)C(=O)CCCn2cc(nn2)CO[C@@H]1CN(C)S(=O)(=O)c1cccc(C#N)c1,-15.1%
16,COc1ccc(OC)c(C(=O)NC2CCCc3c2cnn3-c2cc(C)cc(C)c2)c1 (configuration not stated),-0.114%
17,C[C@@H]1CN([C@@H](C)CO)C(=O)CCCn2nncc2CO[C@H]1CN(C)C(=O)Nc1ccc(C(F)(F)F)cc1,-21.9%
18,Cc1cc(C)c[n+](-c2nc3ccccc3nc2[N-]S(=O)(=O)c2cccs2)c1,-111% (active)
19,Cc1ccc(S(=O)(=O)N(C)C)cc1NC(=O)COC(=O)/C=C/c1cccs1,-3.39%
20,COc1ccc(NC(=O)N(C)C[C@@H]2OCc3cn(nn3)CCCC(=O)N([C@H](C)CO)C[C@H]2C)c(OC)c1,3.91%
21,COc1cc(OC)cc(C(=O)NCC(=O)N2CCCCCCC2)c1,8.95%
22,C[C@@H]1CN([C@H](C)CO)C(=O)CCCn2cc(nn2)CO[C@H]1CN(C)S(C)(=O)=O,-23.5%

row,Compound,activity change
1,O=C(NCc1nnnn1-c1ccc(Cl)cc1)c1ccc([N+](=O)[O-])o1,7.93%
2,CCOc1ccc(C2c3[nH]c4ccccc4c3CCN2Cc2cn(CC)nc2C)cc1 (configuration not stated),23.4%
3,Cc1noc(C)c1COc1cccc(C(=O)Nc2cccnc2)c1,7.71%
4,O=C(NCc1ccco1)c1sc2cccc(F)c2c1Cl,-25.2%
5,COc1cc(C(=O)N2CCN(C/C=C/c3ccccc3)CC2)cc(OC)c1C,-0.254%
6,Cc1cn([C@H]2C[C@H](O)[C@@H](CNC(=O)[C@H](N)Cc3cccnc3)O2)c(=O)[nH]c1=O,-1.56%
7,NC1=CC(=O)C(=O)c2cccnc21,-14.1%
8,C[C@@H]1CN([C@H](C)CO)C(=O)CCCn2cc(nn2)CO[C@H]1CN(C)S(=O)(=O)c1ccc(Oc2ccccc2)nc1,10.5%
9,COc1ccc(C[C@H]2CN3C(=NC[C@H]3C)N2CCNC(=O)CCC2CCCCC2)cc1,-97.2% (active)
10,CCc1ccc2ncc(C(=O)c3ccccc3)c(N3CCOCC3)c2c1,5.15%
11,CCCOc1cccc(C(=O)NCCCNC(=O)c2cccnc2)c1,-0.846%
12,COC(=O)N(C)C[C@@H]1OCc2cnnn2CCCC(=O)N([C@@H](C)CO)C[C@@H]1C,1.19%
13,Cc1ccc(Nc2nc(N)nc(CN3CCN(Cc4ccccc4)CC3)n2)cc1Cl,-75.8% (active)
14,COc1ccc(NC(=O)CN(C)C(=O)c2cc(C)oc2C)cc1,-15.3%
15,N#Cc1ccc(OCC(=O)Nc2nc(-c3ccccn3)cs2)cc1,19.3%
16,COc1ccc(F)c(-c2nc(CN3CCC(c4ccccc4)CC3)c(C)o2)c1,21%
17,O=C(COc1ccc(Br)cc1)OCC(=O)c1ccc[nH]1,-10.8%
18,Cc1ccc(OCCC(=O)Nc2ccc(S(=O)(=O)Nc3nccs3)cc2)cc1,4.09%
19,COc1cc(C)c(CN2CCN(C(=O)CCC(=O)c3ccc(C)s3)CC2)cc1OC,1.74%
20,Cc1nc2nc[nH]n2c(=O)c1NC(=O)c1cccc(OCC(C)C)c1,-180% (active)
21,CCc1cc(C(=O)N(CC)CC(=O)Nc2c(F)cccc2F)sc1C,1.41%
22,CCOC(=O)CNC(=O)CN1C(=O)CCSc2ccccc21,10.6%

row,Compound,activity change
1,Cc1ccccc1SCC(=O)OCC(=O)N1CC(=O)Nc2ccccc21,7.23%
2,O=C(COc1ccccc1F)Nc1nc(-c2ccccn2)cs1,-8.89%
3,Cc1nn(-c2ncccn2)c2c1C(=O)CC(C)(C)C2Br (configuration not stated),-151% (active)
4,COc1ccc([C@H]2N[C@]3(CCCN(CC4CCCCC4)C3=O)[C@H]3C(=O)N(C)C(=O)[C@@H]23)cc1,14.1%
5,CCC(c1nnnn1Cc1ccco1)N(Cc1cc2cc(OC)ccc2[nH]c1=O)C1CCCCC1 (configuration not stated),0.509%
6,O=C(CN1CCCC1)Nc1sc2c(c1C(=O)Nc1ccccc1)CCCC2,-93.7% (active)
7,C/C=C(\C)C(=O)NCCN1C2=NC[C@H](Cc3ccc(O)cc3)N2C[C@@H]1Cc1ccc(OC)cc1,-2.93%
8,CCCCNc1nc2ccccc2nc1NS(=O)(=O)c1cccs1,-1.02%
9,Cc1c(C=O)c2ccccn2c1C(=O)c1ccncc1,-70.5% (active)
10,O=C(COC(=O)CCc1c[nH]c2ccccc12)Nc1cccc(Cl)c1,-8.07%
11,CC(Sc1nnc(CNC(=O)c2ccccc2F)n1C)C(=O)Nc1nccs1 (configuration not stated),-161% (active)
12,CC1(C)Cc2cccc(OCC(N)=O)c2O1,-15.1%
13,Cc1ccc(NC(=O)COC(=O)CN2CCSC2=O)cc1F,-2.67%
14,O=C(O)c1c(NC(=O)N2CCCC2)sc2c1CCCC2,0.0561%
15,Cc1ccc([C@H]2C[C@H](O)[C@@H](n3cc(COC(=O)c4ccccc4)nn3)CN2C(=O)C2CCCCC2)cc1,-0.947%
16,O=C(CN1CCCCC1)Nc1ccccc1C(=O)NC1CC1,4.09%
17,CCN1CCCC1CNc1ncnc2c1[nH]c1ccc(F)cc12 (configuration not stated),-81.9% (active)
18,CNC(=O)NC(=O)C(C)N1CCN(C/C=C/c2ccccc2)CC1 (configuration not stated),16.2%
19,CN(CC(=O)Nc1ccc(F)cc1)C(=O)c1ccc(-c2ccc(Cl)cc2)o1,-18.6%
20,CN(C)CCNC(=O)/C(=C/c1cccc([N+](=O)[O-])c1)NC(=O)c1ccccc1,-79.1% (active)
21,CN(C)/C=C(/C(=O)c1ccccc1Cl)S(C)(=O)=O,-134% (active)

# Reference: PubChem BioAssay AID720551 (National Center for Advancing Translational Sciences (NCATS), 2013)
